Each structure is given as a SMILES string. Among all 2,100 compounds or so, about 670 (32%) were called active. Inconclusive results (about 50%) are left out. This is one part of the list. A number with no mark means an inactive call. Calls come from the whole dose curve; as a rule, active = well fitted inhibition curve with a large enough effect; inconclusive = small, poorly fitted or top-dose-only effect; inactive = no such curve, though single readings can be large or run the other way.
% is set by controls: 0 for no effect and ±100 for the full control effect; potency is the fitted concentration of half-maximal effect.

This experiment in a line: CMV-Luciferase Counterscreen for Inhibitors of ATXN expression. Note: nearly all actives have a fitted effect of over 55% in size. The conditions noted are these: HEK-293 CMV-luciferase reporter, luminescence, 24 h; series mostly up to 57.5 µM.
Regarding `CCOC(=O)C1CCN(C(=O)c2c(C)oc3c2C(=O)c2ccccc2C3=O)CC1`, the Potency is 12.6 µM (active).
`O=[N+]([O-])c1cc(CN2CCN(c3ccccc3)CC2)c(O)c2ncccc12`: the Potency is 7.94 µM (active).
On the same count and under the same terms, the same measure for `CCn1c(C)nc2cc(C(=O)N/N=C/c3cccc(OC)c3O)ccc21`: 2.51 µM (active); for `O=c1c2c(nc3c(-c4ccc(Cl)cc4)c[nH]n13)CCCC2`: 0.891 µM (active).
Same read-out and setting: under `O=C(N/N=C/c1ccc([N+](=O)[O-])s1)c1ccccc1` stands 7.94 µM (active); under `COc1ccc(S(=O)(=O)Nc2ccc(F)cc2)cc1N(C)S(=O)(=O)c1ccc(Cl)cc1`, 10 µM (active).
Same read-out and setting: under `Cn1c(=O)c2cc(NC(=O)Nc3cccnc3)ccc2n1Cc1ccc(Cl)cc1` stands “inactive”; under `Cc1ccc(OCC(=O)N/N=C/c2cccc3cccnc23)cc1`, 20 µM (active).
As for `Cc1sc2nc(CN3CCCC3)nc(N3CCC(C(N)=O)CC3)c2c1C`, the Potency entry is “inactive”.
The same measure, in the same setting: the same measure for `Cc1ccc(/C=C2\SC(=S)N(CCCC(=O)Nc3cccnc3)C2=O)cc1`: 3.98 µM (active).
The same measure, in the same setting: the same measure for `Cc1cc(NC(c2cccnc2)c2ccc3cccnc3c2O)no1` (configuration not stated): 3.98 µM (active); for `Oc1ccc(C2CNCc3sccc32)cc1O` (configuration not stated): “inactive”.
The same measure, in the same setting: the same measure for `C/C(=N\NC(=O)CN(c1ccccc1)S(C)(=O)=O)c1ccccc1O`: 12.6 µM (active).
For `COC(=O)C(Cc1ccc(O)cc1)NC(=O)C(C)Oc1ccccc1` (configuration not stated), the Potency entry is “inactive”.
Still for that read-out and setting: the same measure for `O=C(Nc1cccc(S(=O)(=O)C(F)F)c1)c1ccc(Cl)c(S(=O)(=O)N2CCOCC2)c1`: 15.8 µM (active); for `N#Cc1c(Oc2ccc3ccccc3c2)sc(C(=O)c2ccccc2)c1N`: 14.1 µM (active).
With `CCN(CC)c1ccc(/C=N/NC(=O)Cc2cccs2)c(O)c1`, the Potency was 2.82 µM (active).
As for `C/C(=N\NC(=O)C1CCCN(S(=O)(=O)c2ccccc2)C1)c1ccccn1` (configuration not stated), the Potency is 1.41 µM (active).
The same measure, in the same setting: the same measure for `CCOc1cc([C@@H]2C[C@H]3CN(c4ccccc4)C(=O)[C@]34CCCN24)ccc1OC`: “inactive”.
The same measure, in the same setting: under `Cc1ccc(SCCC(=O)N/N=C/c2ccccc2O)cc1` stands 1.78 µM (active).
Still for that read-out and setting: under `O=C(NN=Cc1ccc(O)cc1O)c1ccccc1NS(=O)(=O)c1cccs1` stands 3.16 µM (active); under `CC[n+]1c(/C=C/c2c[nH]c3ccccc23)ccc2cc(C)ccc21`, 35.5 µM (active); under `O=C(N/N=C/c1ccc([N+](=O)[O-])o1)c1ccc2c(c1)OCO2`, 12.6 µM (active).
Take `CCC(=O)NC(c1ccc(C)cc1)c1cc([N+](=O)[O-])c2cccnc2c1O` (configuration not stated): the Potency is 7.08 µM (active).
Consider `Cc1ccc(Sc2nnc(Cc3ccccc3)c3ccccc23)cc1`, for which the Potency result was “inactive”.
The same measure, in the same setting: the same measure for `C=CS(=O)(=O)c1c2cc(OC)ccc2nc2ccc(OC)cc12`: “inactive”; for `Cc1ccc(Cc2cnc(NC(=O)/C(C#N)=C/c3ccc(-c4cccc([N+](=O)[O-])c4)o3)s2)cc1`: “inactive”; for `CCc1nc(N)nc(N)c1-c1ccc(N(C)Cc2ccccc2)c([N+](=O)[O-])c1`: 0.501 µM (active).
On the same count and under the same terms, the same measure for `Cc1ccc(/C=N/NC(=O)C2=NNC(c3ccccc3)(c3ccccc3)C2)c(O)c1`: 3.16 µM (active); for `O=C(Nc1ccc(Cl)cc1)Nc1nc(-c2sccc2Br)cs1`: “inactive”.
Still for that read-out and setting: under `O=C1c2cc(Cl)ccc2-c2c(O)cc(Cl)cc21` stands “inactive”.
Take `O=C(O)COc1ccc2oc3ccccc3c2c1`: the activity change, negative = inhibition is -24.7% [at 11.4 µM].
For the compound `Nc1ccc2cc3[nH]c4cc(N)ccc4c3nc2c1`, the activity change, negative = inhibition is -29.2% [at 11.4 µM].
With `COc1ccccc1CNc1nc(NCc2ccc(NC(C)=O)cc2)c2sccc2n1`, the activity change, negative = inhibition is -22.7% [at 11.4 µM].
With `NC(Cc1ccc(Cl)cc1)c1csc(Nc2cc(NCCCO)ncn2)n1` (configuration not stated), the Potency entry is “inactive”.
On the same count and under the same terms, under `Cc1nnc(N/N=C/c2ccccn2)[nH]c1=O` stands 1.78 µM (active); under `CN(C)c1ccc(NC(=O)Nc2nc(C(N)C3CCCCC3)cs2)cc1` (configuration not stated), “inactive”.
For `COc1cc(C(=O)N/N=C(\c2ccccc2)c2ccccn2)cc(OC)c1OC`, the Potency is 0.398 µM (active).
Take `CN(C)C(=O)c1cccc(-c2cnc3c(NC=O)cc(-c4ccc(F)cc4)cn23)c1`: the activity change, negative = inhibition is 49.3% [at 11.4 µM].
Consider `CCOC(=O)c1c(NC(=O)COC(=O)CNC(=O)c2ccco2)sc(C)c1C`, for which the activity change, negative = inhibition is 24.5% [at 11.4 µM].
As for `Cc1cc(N2CCN(Cc3nc(-c4ccc(Cl)cc4)oc3C)CC2)cc(C)n1`, the Potency was 25.1 µM (active).
On the same count and under the same terms, the same measure for `Oc1c(C(Nc2ccccn2)c2ccccn2)ccc2cccnc12` (configuration not stated): 2.82 µM (active); for `CC(C)C(=O)NC(c1cccc([N+](=O)[O-])c1)c1ccc2cccnc2c1O` (configuration not stated): 2.82 µM (active).
Still for that read-out and setting: the same measure for `c1ccc2c(c1)C(=NC1CCCCC1)NC2=NC1CCCCC1`: “inactive”.
Still for that read-out and setting: under `O=C(CCCN1C(=O)/C(=C/c2ccccc2Cl)SC1=S)NNC(=O)c1ccc(Cl)cc1` stands 3.98 µM (active); under `CC1CCN(Cc2c(C(=O)N/N=C/c3ccccc3O)nnn2-c2nonc2N)CC1`, 1.58 µM (active).
With `CCOc1ccc(NC(=O)Nc2nnc(CC(=O)NCc3ccccc3)s2)cc1`, the Potency entry was “inactive”.
For `Cc1ccc(C)c(S(=O)(=O)N2CCN(Cc3ccc(O)c4ncccc34)CC2)c1`, the Potency is 2.82 µM (active).
On the same count and under the same terms, the same measure for `CN1OC[C@@H]2CN[C@H](c3ccc(-c4cc5ccccc5o4)cc3)C[C@@H]21`: 0.0794 µM (active).
For the compound `COc1ccc(Nc2nc(N3CCCC3)c3ccccc3n2)cc1`, the Potency is 10 µM (active).
Regarding `CCCCCCn1c2c(c(=N)c3c1CCC3)CCC2`, the Potency was 2.51 µM (active).
Take `COc1cc2cc(C(=O)NC(C)c3cccc4ccccc34)c(N)nc2cc1OC` (configuration not stated): the activity change, negative = inhibition is -29.5% [at 11.4 µM].
Same read-out and setting: the same measure for `Cc1ccnc(NC(=O)CCCc2c[nH]c3ccccc23)c1`: 484% [at 11.4 µM].
Take `COc1cccc2c1C(=N)c1c(O)c3c(c(O)c1C2=O)CC(O)(C(C)=O)CC3OC1CC(N)C(O)C(C)O1` (configuration not stated): the Potency is 0.282 µM (active).
Same read-out and setting: under `Cc1c(N=C2C=CC(=O)c3ccccc32)c(=O)n(-c2ccccc2)n1C` stands 31.6 µM (active); under `CSCC[C@H](NC(=O)OC(C)(C)C)C(=O)N/N=C/c1cccc2cccnc12`, “inactive”.
For `COc1cc(C(=O)OC(C)C(=O)N2CCc3ccccc3C2)ccc1OCC(=O)N1CCOCC1` (configuration not stated), the activity change, negative = inhibition is -9.5% [at 11.4 µM].

The record behind these values is PubChem BioAssay AID1745847 (National Center for Advancing Translational Sciences (NCATS), 2022).
